In PubChem BioAssay (EPA / NIEHS) one finds AC50 and outcome data, which are given here for 5 molecules.

Assay [1] is described as follows: BSK_3C_SRB: Viability Assessment in the BioMAP Diversity Plus: 3C Assay (AID 2283023).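 Also: fitted both ways against DMSO so a hit may be signal rise or drop.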 The note with it: primary human endothelial cells (HUVEC). Summed up:
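Cells were dosed with chemical, cultured 24 h, fixed with 10% TCA, stained with 0.1% SRB and read at 560 nm. Human umbilical vein endothelium was used; DMSO served as negative control and baseline.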

Read-out in assay [2]: Pselectin, SELP (gene 6403)
The assay can be described thus: BSK_4H_Pselectin: BioMAP Diversity Plus: 4H Assay for Pselectin Biomarker Activity (AID 2283026). The note with it: primary human endothelial cells (HUVEC); actives raise or lower the signal. The essentials:
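Endothelial primary cells (human umbilical vein) are dosed, incubated 24 h, and assayed for surface P-selectin by ELISA; responses in either direction are fitted relative to the DMSO negative control.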

Assay [3] is described as follows: BSK_4H_SRB: Viability Assessment in the BioMAP Diversity Plus: 4H Assay (AID 2283027).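 Also: cells exposed to compound for 24 h before staining.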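 As to AC50: curves fitted both ways versus DMSO so AC50 may be loss or gain.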 The note with it: primary human endothelial cells (HUVEC). Summed up:
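HUVEC, 24 h post-dose; 10% TCA fix, 0.1% SRB stain, A560 nm. Total protein = overt cytotoxicity, parallel to biomarker read. Bidirectional fit vs DMSO baseline.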

Read-out in assay [4]: Urokinase-type plasminogen activator receptor (uPAR), PLAUR (gene 5329)
The assay can be described thus: BSK_4H_uPAR: BioMAP Diversity Plus: 4H Assay for Urokinase-type plasminogen activator receptor (uPAR) Biomarker Activity (AID 2283030). The settings on record: primary human endothelial cells (HUVEC); actives raise or lower the signal. Summed up: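 Chemicals are dosed onto human vascular endothelial primary cells (umbilical vein). After 24 h, uPAR is read by ELISA. Gain or loss of signal is fitted relative to DMSO.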

Read-out in assay [5]: Plasminogen activator inhibitor-1 (PAI1), SERPINE1 (gene 5054)
The assay can be described thus: BSK_BE3C_PAI1: BioMAP Diversity Plus: BE3C Assay for Plasminogen activator inhibitor-1 (PAI1) Biomarker Activity (AID 2283037). The note with it: primary human bronchial epithelial cells; actives raise or lower the signal. The essentials:
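Values derive from bidirectional fitting against DMSO baseline of PAI-1 levels, measured by ELISA in human bronchial epithelial cells 24 h after compound addition.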

Read-out in assay [6]: Tissue plasminogen activator (tPA), PLAT (gene 5327)
As to the kind of experiment: BSK_BE3C_tPA: BioMAP Diversity Plus: BE3C Assay for Tissue plasminogen activator (tPA) Biomarker Activity (AID 2283041).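 As to outcome: tPA level quantified by ELISA one day after compound addition.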 The note with it: primary human bronchial epithelial cells; actives raise or lower the signal. The essentials: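 Gain- or loss-of-signal in tPA, measured by ELISA, derived by bidirectional fitting against DMSO. Cells: human primary bronchial epithelial; read at 24 h after chemical dosing.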

Read-out in assay [7]: Macrophage colony-stimulating factor (MCSF), CSF1 (gene 1435)
As to the kind of experiment: BSK_CASM3C_MCSF: BioMAP Diversity Plus: CASM3C Assay for Macrophage colony-stimulating factor (MCSF) Biomarker Activity (AID 2283044).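 Also: M-CSF protein amount quantified by ELISA after 24 h exposure.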 The note with it: primary human coronary artery smooth muscle cells; actives raise or lower the signal.

Assay [8] is described as follows: BSK_CASM3C_SRB: Viability Assessment in the BioMAP Diversity Plus: CASM3C Assay (AID 2283050).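 Also: total protein by SRB staining as cytotoxicity measure in parallel cultures.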 The settings on record: primary human coronary artery smooth muscle cells.
Read-out in assay [9]: Thrombomodulin, THBD (gene 7056)
As to the kind of experiment: BSK_CASM3C_Thrombomodulin: BioMAP Diversity Plus: CASM3C Assay for Thrombomodulin Biomarker Activity (AID 2283051).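 Also: thrombomodulin protein level measured by ELISA 24 h after dosing.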 The settings on record: primary human coronary artery smooth muscle cells; actives raise or lower the signal.

Read-out in assay [10]: Vascular cell adhesion molecule 1 (VCAM1), VCAM1 (gene 7412)
As to the kind of experiment: BSK_CASM3C_VCAM1: BioMAP Diversity Plus: CASM3C Assay for Vascular cell adhesion molecule 1 (VCAM1) Biomarker Activity (AID 2283055).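 Also: VCAM-1 protein level quantified by ELISA on the cells.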 The note with it: primary human coronary artery smooth muscle cells; actives raise or lower the signal.

Read-out in assay [11]: TIMP metallopeptidase inhibitor 2 (TIMP2), TIMP2 (gene 7077)
The assay can be described thus: BSK_KF3CT_TIMP2: BioMAP Diversity Plus: KF3CT Assay for TIMP metallopeptidase inhibitor 2 (TIMP2) Biomarker Activity (AID 2283071). The settings on record: primary human keratinocytes with fibroblasts; actives raise or lower the signal. The essentials: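 Chemicals were dosed onto human skin primary co-cultures of keratinocytes and foreskin fibroblasts, and TIMP-2 was measured by ELISA after 24 hours. Activity in either direction was fitted relative to DMSO.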

Read-out in assay [12]: Interleukin-1 alpha (IL1a), IL1A (gene 3552)
As to the kind of experiment: BSK_LPS_IL1a: BioMAP Diversity Plus: LPS Assay for Interleukin-1 alpha (IL1a) Biomarker Activity (AID 2283080). The note with it: primary human HUVEC with PBMC; actives raise or lower the signal. The essentials: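 Measured: IL-1 alpha via ELISA at 24 h in LPS-activated human umbilical vein endothelium–PBMC co-culture. Baseline: DMSO, bidirectional fitting.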

Read-out in assay [13]: Monocyte Chemoattractant Protein-1 (MCP1), CCL2 (gene 6347)
As to the kind of experiment: BSK_LPS_MCP1: BioMAP Diversity Plus: LPS Assay for Monocyte Chemoattractant Protein-1 (MCP1) Biomarker Activity (AID 2283081).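 As to AC50: secreted MCP-1 protein quantified by ELISA in culture supernatant.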 The note with it: primary human HUVEC with PBMC; actives raise or lower the signal. The essentials: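 LPS-stimulated HUVEC/PBMC co-culture; chemical, 24 h; MCP-1 by ELISA; bidirectional fit vs DMSO; cytotoxicity via SRB (0.1% stain, 10% TCA fix, 560 nm) in parallel wells.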

Assay [14] can be described thus: BSK_LPS_PGE2: BioMAP Diversity Plus: LPS Assay for Prostaglandin E2 (PGE2) Biomarker Activity (AID 2283082). The note with it: primary human HUVEC with PBMC; actives raise or lower the signal. Summed up: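 Compounds were added to the LPS co-culture of endothelium and PBMC, and PGE2 was measured by ELISA after 24 h. Responses in either direction were fitted with DMSO as baseline.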

Read-out in the next assay: CD38, CD38 (gene 952)
As to the kind of experiment: BSK_SAg_CD38: BioMAP Diversity Plus: SAg Assay for CD38 Biomarker Activity (AID 2283087). The settings on record: primary human HUVEC with PBMC; actives raise or lower the signal. Summed up:
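CD38 quantified by ELISA (fluorescence) in a superantigen-activated endothelial cell–PBMC co-culture at 24 h post-dose. Activity fitted in both directions relative to DMSO; parallel SRB and Alamar Blue cytotoxicity read-outs.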

Read-out in another assay: CD69, CD69 (gene 969)
As to the kind of experiment: BSK_SAg_CD69: BioMAP Diversity Plus: SAg Assay for CD69 Biomarker Activity (AID 2283089).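 As to AC50: cell surface CD69 protein quantified by ELISA with fluorescence detection.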 The note with it: primary human HUVEC with PBMC; actives raise or lower the signal. The essentials:
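HUVEC co-cultured with PBMC were dosed with chemical, and CD69 was measured by ELISA with fluorescence read-out 24 h later. Bidirectional curve fitting used DMSO as negative control and activity baseline.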

Read-out in assay [15]: E-selectin (Homo sapiens) (UniProt P16581)
As to the kind of experiment: BSK_SAg_Eselectin: BioMAP Diversity Plus: SAg Assay for Eselectin Biomarker Activity (AID 2283091). The note with it: primary human HUVEC with PBMC; actives raise or lower the signal. The essentials:
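Primary human endothelial cells and peripheral blood mononuclear cells were co-cultured and exposed to chemical for 24 hours. E-selectin levels were then quantified by ELISA, with bidirectional curve fitting normalised to DMSO controls.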

Read-out in assay [16]: Monokine induced gamma interferon (MIG), CXCL9 (gene 4283)
The assay can be described thus: BSK_SAg_MIG: BioMAP Diversity Plus: SAg Assay for Monokine induced gamma interferon (MIG) Biomarker Activity (AID 2283092). The note with it: primary human HUVEC with PBMC; actives raise or lower the signal. Summed up:
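HUVEC plus human PBMC co-culture, chemicals dosed and MIG (CXCL9) quantified by ELISA at 24 h. Bidirectional curve fitting against DMSO as negative control and baseline, so both gain and loss of signal count as activity.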

The nature of assay [17]: BSK_SAg_Proliferation: Cell Proliferation Assessment in the BioMAP Diversity Plus: SAg Assay (AID 2283095).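 Also: relative cell number as total protein by SRB absorbance in sub-confluent culture.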 The note with it: primary human HUVEC with PBMC. Summed up:
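Absorbance of sulforhodamine B at 560 nm reports total protein in a human vascular endothelial/PBMC co-culture after 96 h chemical exposure. Gain or loss of signal is fitted in both directions against DMSO.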

Assay [18] concerns the target Estrogen receptor (Homo sapiens) (UniProt P03372). The assay can be described thus: ATG_ERa_TRANS: Attagene TRANS-FACTORIAL HepG2 Assay for human Estrogen Receptor alpha (ERa) (AID 2282970; active = hit-call score of the fitted dose curve at least 0.9, where 1 is the maximum). The settings on record: HepG2 Attagene TRANS ERa GAL4 reporter, mRNA. Summed up: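 Transfected HepG2 cells carrying GAL4-UAS-driven reporter units were dosed for 24 hours. Total RNA was reverse-transcribed, reporter sequences PCR-amplified, FAM-labelled, HpaI-digested and resolved by capillary electrophoresis. Increases over DMSO control defined activity.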

Where “and” joins values, the source holds several entries; their conditions need not be identical. Equal values may be shown once. Records with an inconclusive call do not appear. Some structures have more than one record in an assay (separate samples or runs), and their calls can disagree. Calls of active or inactive are those of the source. The calls were made as follows, unless noted: active = hit-call score of the fitted dose curve at least 0.9, where 1 is the maximum; inactive = score below 0.9.

Sequence of E-selectin (Homo sapiens) (P16581 whole entry, looked up): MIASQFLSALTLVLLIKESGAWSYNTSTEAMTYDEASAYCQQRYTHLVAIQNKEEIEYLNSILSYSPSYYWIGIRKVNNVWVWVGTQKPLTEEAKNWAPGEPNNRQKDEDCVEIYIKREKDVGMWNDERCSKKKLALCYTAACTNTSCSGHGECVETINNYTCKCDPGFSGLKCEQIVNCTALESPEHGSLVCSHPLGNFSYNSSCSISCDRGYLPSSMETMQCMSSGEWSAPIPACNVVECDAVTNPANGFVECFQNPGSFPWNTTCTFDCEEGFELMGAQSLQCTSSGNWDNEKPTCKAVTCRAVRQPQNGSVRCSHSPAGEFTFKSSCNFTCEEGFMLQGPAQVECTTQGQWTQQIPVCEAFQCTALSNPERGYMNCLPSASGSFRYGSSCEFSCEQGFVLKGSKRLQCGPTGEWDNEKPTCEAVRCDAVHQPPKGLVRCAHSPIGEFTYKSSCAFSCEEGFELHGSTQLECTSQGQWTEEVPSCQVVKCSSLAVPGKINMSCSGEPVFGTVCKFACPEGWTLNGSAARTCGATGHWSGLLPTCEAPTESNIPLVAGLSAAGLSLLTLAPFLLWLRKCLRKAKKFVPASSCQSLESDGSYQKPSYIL
Sequence of Estrogen receptor (Homo sapiens) (P03372 whole entry, looked up, the tested form may be a part): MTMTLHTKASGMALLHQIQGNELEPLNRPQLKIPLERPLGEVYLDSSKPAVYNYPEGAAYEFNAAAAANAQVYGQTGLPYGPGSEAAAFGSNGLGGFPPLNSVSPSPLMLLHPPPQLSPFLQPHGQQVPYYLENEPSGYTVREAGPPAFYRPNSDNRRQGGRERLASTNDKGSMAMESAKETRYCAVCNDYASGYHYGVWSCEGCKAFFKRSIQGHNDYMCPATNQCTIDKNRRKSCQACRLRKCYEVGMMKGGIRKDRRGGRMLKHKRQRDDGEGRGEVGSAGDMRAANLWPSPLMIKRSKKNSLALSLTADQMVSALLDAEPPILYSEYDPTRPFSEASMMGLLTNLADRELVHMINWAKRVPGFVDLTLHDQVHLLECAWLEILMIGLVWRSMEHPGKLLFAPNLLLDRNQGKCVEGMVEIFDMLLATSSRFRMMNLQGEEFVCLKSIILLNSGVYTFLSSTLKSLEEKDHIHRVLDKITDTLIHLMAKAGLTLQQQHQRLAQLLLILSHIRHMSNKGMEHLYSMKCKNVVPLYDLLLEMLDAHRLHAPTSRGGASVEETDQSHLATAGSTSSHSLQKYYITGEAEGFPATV

Regarding `Cc1ccc(OP(=O)(Oc2ccc(C)cc2)Oc2ccc(C)cc2)cc1` (tested in a mixture with another compound), the AC50 in assay [1] is 9.68 µM (active); in assay [11], 5.39 µM (active); in [12] it was 4.74 µM (active); with CD38, CD38 (gene 952), 20 µM (active); in the assay with CD69, CD69 (gene 969), 9.8 µM (active); in assay [15] it was 20 µM (active). The AC50 in assay [17] is 9.42 µM (active). Further, the result in assay [2], in assay [3], in assay [4], in assay [5], in assay [6] and in assay [7] was inactive. The outcome in assay [8], in [9], in assay [10], in [13], in [14] and in [16] was inactive.
`CC1(C)[C@H](C(=O)O[C@H](C#N)c2cccc(Oc3ccccc3)c2)[C@@H]1C=C(Br)Br`: the result in assay [1], in assay [2], in [3], in assay [4], in assay [5] and in assay [6] was inactive. Further, the result in assay [7], in assay [8], in assay [9], in [10], in [11] and in [12] was inactive. The outcome in [13] was “inactive”; with CD38, CD38 (gene 952), “inactive”; with CD69, CD69 (gene 969) it was “inactive”; in assay [15] it was “inactive”; in [16] it was “inactive”; in [17], “inactive”. The AC50 is 5.23 µM (active) in assay [4]; 8.23 µM (active) in [9]; 3.97 µM (active) in assay [10]; 0.298 µM (active) in assay [11]; 1.67 µM (active) and 92.9 nM (active) in assay [14]; 2.42 µM (active) with CD38, CD38 (gene 952). In addition, the AC50 was 2.07 µM (active) with CD69, CD69 (gene 969); 1.52 µM (active) in assay [15]; 3.97 µM (active) in assay [17].
As for `CCC(C)c1cc([N+](=O)[O-])cc([N+](=O)[O-])c1OC(=O)C=C(C)C` (centres undefined), the AC50 in assay [1] is 12.9 µM (active); in assay [2] it was 7.89 µM (active); in assay [3], 20 µM (active); in assay [4] it was 5.79 µM (active); in assay [5], 11 µM (active); in [6], 6.13 µM (active). The AC50 in [7] was 30.7 µM (active); in [8] it was 30.3 µM (active); in assay [10] it was 20.5 µM (active); in assay [11] it was 21.1 µM (active); in assay [12], 20 µM (active); in assay [13], 13.4 µM (active). Besides, the AC50 in [14] was 5.41 µM (active); with CD38, CD38 (gene 952), 10.3 µM (active); with CD69, CD69 (gene 969), 8.09 µM (active); in [15], 8.28 µM (active); in [16] it was 35 µM (active); in assay [17] it was 8.87 µM (active). Further, the result in assay [9] was inactive.
Consider `O=c1c2ccccc2c(=O)c2c1cc(Cl)c1[nH]c3c([nH]c12)c(Cl)cc1c(=O)c2ccccc2c(=O)c13`, for which the molecule was classed as inactive in [18], in [1], in [2], in [3], in [4] and in assay [5]. The outcome in assay [6], in [7], in assay [8], in assay [10], in assay [11] and in assay [12] was inactive. In addition, the outcome in [13] is “inactive”; in [14], “inactive”; with CD38, CD38 (gene 952), “inactive”; with CD69, CD69 (gene 969) it was “inactive”; in [15] it was “inactive”; in assay [16] it was “inactive”. Moreover, the result in [17] was inactive. Moreover, the AC50 in assay [9] is 6 µM (active).
As for `Nc1ccc(-c2ccc(N)c(N)c2)cc1N`, the result in assay [1], in assay [3], in assay [4], in assay [6], in assay [8] and in assay [9] was inactive. The outcome is “inactive” in [12]; “inactive” in [13]; “inactive” in assay [14]; “inactive” with CD38, CD38 (gene 952); “inactive” in assay [16]; “inactive” in assay [17]. For the same molecule, the AC50 is 24.9 µM (active) in assay [2]; 11.1 µM (active) in assay [5]; 8.36 µM (active) in assay [7]; 10 µM (active) in assay [10]; 20 µM (active) in [11]; 12.7 µM (active) with CD69, CD69 (gene 969). For the same molecule, the AC50 in assay [15] was 11.7 µM (active).
